Screening results (PubChem BioAssay)
Pf growth 48h: P. falciparum growth inhibition at 48 hours (one generation) | P. falciparum luciferase growth in erythrocytes, 48 h | actives 5.9% (n = 310,000) | Potency, µM (series often up to 28.7 µM), hits mostly inhibitors
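Compounds are pin-transferred into medium, infected erythrocytes (2% hematocrit, 0.1% parasitemia final) are added, and plates sit one parasite generation at 37 C in 5% CO2. Detection reagent is then added and luminescence measured.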
Shiga toxin inh: blocks Shiga toxin action in Vero cells | actives 9.2% (n = 290,000) | inhibition, % at 38.7 µM | AID 2315 | Vero cells, Shiga toxin protein synthesis inhibition reporter; in the data active means inhibition mostly above about 28%, no sharp cut-off; inactive means mostly below about 43%
Pf growth 96h: inhibits malaria parasite growth, 96 h; actives 6.9% (n = 320,000); Potency, µM (series often up to 28.7 µM), hits mostly inhibitors; P. falciparum luciferase reporter growth, 96 h
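Two-generation exposure (96 h) targets delayed-death phenotype. Reporter parasites carrying integrated firefly luciferase, in red cells at 2% hematocrit and 0.05% parasitemia final, kept at 37 C, 5% CO2; luminescence loss indicates inhibition.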
NS1 function inh: inhibitors of influenza NS1 protein function | Potency, µM (highest dose often 46.1 µM) | actives 0.4% (n = 270,000) | AID 2326; calls by dose curve; further: actives are rising curves; nearly all actives have a fitted effect of over 50% in size
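Recovery from NS1-induced slow growth read by OD600 in budding yeast switched to galactose assay medium (pH 6.0, -URA) at 1:100 dilution. Compound 23 nl per well; the matching strain lacking NS1 serves as control.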
CHX counter: affects cycloheximide protein synthesis inhibition readout, counter-screen | actives 12% (n = 300,000) | max response, % | cell reporter, cycloheximide protein synthesis inhibition counterscreen | AID 2314; in the data active means max response mostly above about 13%, no sharp cut-off; inactive means mostly below about 14%; further: read at 38.3 µM for the half of the compounds with a filed dose
Sm TGR block: S. mansoni TGR enzyme inhibition; Potency, µM (doses to about 114 µM), actives largely listed as inhibitors; actives 3% (n = 360,000); purified TGR, DTNB reduction, TNB absorbance 405 nm; Q962Y6; further: nearly all actives have a fitted effect of over 60% in size
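Kinetic colorimetric format: TGR-catalysed, NADPH-driven DTNB reduction monitored via TNB absorbance. Enzyme dispensed at 20 nM; compound exposure 15 min at room temperature before reaction start.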
Of the large screens only hits and unclear results are named; the others gave an inactive call. Hits are enriched below; roughly 21% of the tested compounds scored in any of these assays. Unless noted, the call rests on the fitted dose curve; in most records, active means well fitted curve in the direction sought with a large enough effect; inconclusive means small, poorly fitted or top-dose-only effect, or another doubt; inactive means no such curve, though single readings can be large; an effect the other way counts as inactive or inconclusive.

Cc1ccc(S(N)(=O)=O)cc1NC(=O)C1CC2CCC1C2 (stereo not drawn)	none
CCN1CCN(c2nc(N(C)c3ccccc3)nc(N)c2[N+](=O)[O-])CC1	Pf growth 96h inconclusive
NS(=O)(=O)c1ccc(CCNC(=O)/C=C/c2cccc([N+](=O)[O-])c2)cc1	none (no result: Sm TGR block)
N#Cc1ccc(OCC(O)CN2CCN(c3ncc(C(F)(F)F)cc3Cl)CC2)cc1 (stereo not drawn)	Pf growth 48h inconclusive
COc1cccc(CNC(=O)Cn2nc(C)c([N+](=O)[O-])c2C)c1	Pf growth 96h inconclusive
Clc1nc2ccccc2cc1-c1nnn(-c2ccccc2)n1	Shiga toxin inh 59, CHX counter 46
O=C(NC1=NCCS1)c1ccc(OCC2CCCO2)cc1 (stereo not drawn)	Shiga toxin inh 51.5, CHX counter 30.3
Cc1ccc(NC(=S)NNC(C)(C)C)cc1	Pf growth 48h 13µM, Shiga toxin inh 41, Pf growth 96h 5.9µM, CHX counter 34, Sm TGR block inconclusive
Nc1ccc(-c2nc3ncccc3o2)c(Cl)c1	Shiga toxin inh 60, CHX counter 31
COc1cccc(CNCc2ccc(OC)c3ccccc23)c1OC	Pf growth 48h inconclusive, Pf growth 96h inconclusive, Sm TGR block inconclusive
CCCC(=O)Nc1ccc(NC(=O)c2ccco2)cn1	Shiga toxin inh 27, Pf growth 96h 8.3µM, CHX counter 18
Cc1ccc([N+](=O)[O-])cc1N=C(c1cccc(Br)c1)N1CCOCC1	Pf growth 48h inconclusive, Pf growth 96h 13.1µM
CCc1ccccc1NC1c2ccccc2C(=O)N1c1cc(C)ccn1 (stereo not drawn)	Pf growth 48h 13µM
O=C(N/N=C1\CCCc2ccccc21)c1ccccc1Cl	Shiga toxin inh 63.2, CHX counter 36.2
O=C(NC1CCCCC1)N1CCCc2ccccc21	none
Cc1cccc(NC(=O)c2cccc(NC(=O)Cc3cccs3)c2)c1	Pf growth 48h inconclusive, Shiga toxin inh 92, Pf growth 96h inconclusive, CHX counter 27
CN(C)C(=O)N1CCCC(C(=O)NCc2ccccc2)C1 (stereo not drawn)	none
Cn1c(SCC(=O)c2ccccc2)nnc1C1COc2ccccc2O1 (stereo not drawn)	CHX counter 42.1
COc1ccc(OC)c(-c2cn(S(=O)(=O)c3ccccc3)nc2N)c1	Pf growth 96h 15µM (no result: Pf growth 48h)
O=C(Nc1ccccc1Cl)c1ccc(S(=O)(=O)N2CCOCC2)cc1	Pf growth 48h inconclusive, Pf growth 96h inconclusive
O=C(N[C@@H](Cc1c[nH]c2ccccc12)C(=O)O)C1CCN(S(=O)(=O)c2cccs2)CC1	none
COc1ccc2c(c1)CC(C(=O)NCCc1ccc(S(N)(=O)=O)cc1)CO2 (stereo not drawn)	none (no result: Pf growth 48h, Shiga toxin inh, Pf growth 96h, NS1 function inh, CHX counter)
Cc1ccc(C)c(-n2c(CNC(=O)c3ccco3)nnc2SCC(=O)N2CCc3ccccc32)c1	Pf growth 96h 13µM
CN(CC(=O)Nc1ccccc1Cl)C(=O)Cn1nnc(-c2ccc(F)cc2)n1	none (no result: Shiga toxin inh, NS1 function inh, CHX counter)
Cc1ccc(NC(=O)N2CCc3cc(S(=O)(=O)N4CCC(C)CC4)ccc32)cc1F	none (no result: Pf growth 48h, Shiga toxin inh, Pf growth 96h, NS1 function inh, CHX counter)
COc1ccc2c(c1)O[C@@H](c1cccc(C(F)(F)F)c1)[C@H](OC(=O)NCCc1ccc(OC)c(OC)c1)C2=O	Pf growth 48h inconclusive, Pf growth 96h inconclusive, NS1 function inh inconclusive
CC(C)C[C@H](NC(=O)c1[nH]cnc1C(=O)N[C@@H](Cc1ccccc1)C(=O)OC(C)(C)C)C(=O)OCc1ccccc1	Pf growth 48h inconclusive, NS1 function inh inconclusive
COc1cccc(-c2ccc(-c3noc(-c4ccccc4Br)n3)c(OC)n2)c1	none (no result: Pf growth 48h, Shiga toxin inh, Pf growth 96h, NS1 function inh, CHX counter)
CC(C)(C)C(=O)Nc1scc(-c2ccc(-c3ccccc3)cc2)c1C(=O)O	Pf growth 48h inconclusive
COc1cccc(NC(=O)Cn2c(=O)n(-c3ccccc3)c(=O)c3ccc(C(=O)NCc4ccc5c(c4)OCO5)cc32)c1	none (no result: Pf growth 48h, Shiga toxin inh, Pf growth 96h, NS1 function inh, CHX counter)
CCOC(=O)N1CCN(C2=C(NS(=O)(=O)c3ccc(C)cc3)C(=O)c3ccccc3C2=O)CC1	Pf growth 48h 8.3µM, Pf growth 96h 3.3µM, Sm TGR block inconclusive
CCOc1ccc(NC(=O)N2CCN(C(=O)c3nsc4ccccc34)CC2)cc1	none (no result: Pf growth 48h, Shiga toxin inh, Pf growth 96h, NS1 function inh, CHX counter)
CN1c2cccc3cccc(c23)N(C)C1c1cccs1	Pf growth 48h inconclusive, Pf growth 96h inconclusive, NS1 function inh inconclusive
Cc1ccccc1OCC(O)Cn1c(NCc2ccco2)nc2c1c(=O)n(C)c(=O)n2C (stereo not drawn)	Pf growth 48h 15µM, Pf growth 96h inconclusive
Cc1ccccc1NC(=O)Cn1cc(S(=O)(=O)c2ccccc2)c(=O)c2ccccc21	none (no result: Pf growth 48h, Shiga toxin inh, Pf growth 96h, NS1 function inh, CHX counter)
O=C(Cn1c(=O)c2ccccc2n(CC(=O)Nc2ccc(Cl)cc2)c1=O)NCCc1ccccc1	none (no result: Pf growth 48h, Shiga toxin inh, Pf growth 96h, NS1 function inh, CHX counter)
COc1cc(C(=O)N/N=C(\C)c2ccc(NC(=O)Cc3ccccc3)cc2)ccc1O	Shiga toxin inh 45, CHX counter 39
